Autofluor 339: intrinsic fluorescence of library compounds, ex339/em460 – biochemical, MLSMR library, data from DPM-DC assay, artefact control, profiling panel; compound autofluorescence, ex339/em460 nm, NADH buffer; active compounds read high; 1 = no-compound wells, NADH background; fluorescence fold increase at 10 µM; 65,000 compounds, 5.5% hits; AID 709, 2007;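 active means at 10 µM, mean starting fluorescence two-fold or more over control wells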;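 further: signal is the first read of a kinetic run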
NADH enzymes: inhibitors of PK/LDH coupling enzymes, profiling panel, artefact control, biochemical, MLSMR library | coupled PK/LDH NADH assays, four targets | IC50, µM (top dose mostly 10 µM) | AID 774, 2007 | 65,000 compounds, 0.02% hits;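 active means single-dose screening hits from any of four coupled enzyme assays that gave an IC50 when retested across doses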;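 further: the DPM-DC format reads NADH fluorescence rather than 340 nm absorbance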
Spn PMK inh: S. pneumoniae PMK inhibitors, primary screen, biochemical, mevalonate pathway, pilot trial included | purified PMK, PK/LDH-coupled NADH absorbance 340 nm | inhibition, % at 10 µM | 65,000 compounds, 0.49% hits | phosphomevalonate kinase (Streptococcus pneumoniae D39) | AID 539, 2006;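 active means top-ranked compounds by inhibition in the single 10 µM screen, taking a fixed number of the strongest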
MK inhibit: S. pneumoniae MK inhibitors, primary screen, biochemical, PK/LDH-coupled NADH absorbance. mevalonate kinase [Streptococcus pneumoniae D39]. purified MK, PK/LDH-coupled NADH absorbance 340 nm. inhibition, % at 10 µM. 65,000 compounds, 0.48% hits. AID 555, 2006;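 active means ranked among the strongest by inhibition in the single 10 µM screen, a fixed top-ranked set picked for dose follow-up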
Abs 340nm: compound light absorbance at 340 nm, profiling panel, artefact control, biochemical, MLSMR library, data from PS, PMK, MK assays; AID 708, 2007; fold change at 10 µM; compound absorbance at 340 nm, fold over control; 65,000 tested, under 10 active;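 active means at 10 µM dose, initial 340 nm absorbance at least 2 fold that of control wells; inactive means change under 2 fold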;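 further: initial absorbance extrapolated from kinetic A340 decline of NADH oxidation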
DPM-DC inhibit: S. pneumoniae DPM-DC inhibitors, primary screen, biochemical, PK/LDH-coupled NADH fluorescence. purified DPM-DC. calls only at 10 µM. 65,000 compounds, 0.49% hits. diphosphomevalonate decarboxylase (Streptococcus pneumoniae D39). AID 556, 2006;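 active means the 320 compounds with the highest percent inhibition in the single-dose primary screen, excluding strongly autofluorescent ones, cut at about 32% in these data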;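 further: kinetic rate of NADH fluorescence loss reporting ADP formed by the decarboxylase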
Hits are given with their value; [ ] = another dose, or the depositor's remark. The list is not random: actives were taken first. Their share in the collection is about 6.3%.

CCC(=O)Nc1c(C#N)c2nc3ccccc3nc2n1-c1ccc(C)cc1 was read as Autofluor 339 3.72, NADH enzymes inactive, Spn PMK inh inactive, MK inhibit inactive and Abs 340nm inactive.
For CCCC(=O)Nc1cc(-c2cn3cccnc3n2)ccc1OC the results were Autofluor 339 4.5, NADH enzymes inactive, Spn PMK inh inactive, MK inhibit inactive and Abs 340nm inactive.
O=c1c(O)c(-c2ccc3c(c2)OCO3)oc2ccccc12 was read as Autofluor 339 3, NADH enzymes inactive, Spn PMK inh inactive, MK inhibit inactive, Abs 340nm inactive and DPM-DC inhibit inactive.
For CCCOc1ccc2oc(=O)c3c(c2c1)CCCN3C(=O)CN1CCN(C(=O)c2ccco2)CC1 the results were Autofluor 339 3, NADH enzymes inactive, Spn PMK inh inactive, MK inhibit inactive, Abs 340nm inactive and DPM-DC inhibit inactive.
`O/N=C(\Cc1cscn1)c1ccc(O)cc1O` gave Autofluor 339 inactive, NADH enzymes inactive, Spn PMK inh inactive, MK inhibit inactive, Abs 340nm inactive and DPM-DC inhibit inactive.
COc1cc2c(cc1OC)-c1cc(NC3CCCCCCC3)nc(=O)n1CC2 was read as Autofluor 339 2.4, NADH enzymes inactive, Spn PMK inh inactive, MK inhibit inactive, Abs 340nm inactive and DPM-DC inhibit inactive.
Screening O=C(c1cc2nc(-c3ccc(F)cc3)cc(C(F)(F)F)n2n1)N1CCCC1 returned Autofluor 339 inactive, NADH enzymes inactive, Spn PMK inh inactive, MK inhibit inactive, Abs 340nm inactive and DPM-DC inhibit active.
CCCCS(=O)(=O)Nc1ccc2ncn(C)c(=O)c2c1 was read as Autofluor 339 3.5, NADH enzymes inactive, Spn PMK inh inactive, MK inhibit inactive and Abs 340nm inactive.
For O=C(CSc1nc(-c2ccc(F)cc2)cs1)N1CCN(C(=O)c2ccco2)CC1 the results were Autofluor 339 inactive, NADH enzymes inactive, Spn PMK inh inactive, MK inhibit inactive, Abs 340nm inactive and DPM-DC inhibit inactive.
Screening CCOC(=O)Cc1csc(NC(=O)CCN2C(=O)c3ccccc3C2=O)n1 returned Autofluor 339 inactive, NADH enzymes inactive, Spn PMK inh inactive, MK inhibit inactive, Abs 340nm inactive and DPM-DC inhibit inactive.
For Cc1cccn2c(=O)c3cc(C(=O)N4c5ccccc5CC4C)n(C)c3nc12 (stereo not given) the results were Autofluor 339 inactive, NADH enzymes inactive, Spn PMK inh inactive, MK inhibit inactive, Abs 340nm inactive and DPM-DC inhibit inactive.
`CCCc1nnc(NC(=O)CN2CCOCC2)s1` gave Autofluor 339 inactive, NADH enzymes inactive, Spn PMK inh inactive, MK inhibit inactive, Abs 340nm inactive and DPM-DC inhibit active.
Screening CC(Sc1nnc(-c2ccc(Cl)cc2)n1C)C(N)=O (stereo not given) returned Autofluor 339 inactive, NADH enzymes inactive, Spn PMK inh inactive, MK inhibit inactive, Abs 340nm inactive and DPM-DC inhibit inactive.
`CCOC(=O)N1CCC(NC(=O)c2ccc3c(=O)n4c(nc3c2)CCCC4)CC1` gave Autofluor 339 inactive, NADH enzymes inactive, Spn PMK inh inactive, MK inhibit inactive, Abs 340nm inactive and DPM-DC inhibit inactive.
Screening CN1CCCN(Cc2ccccc2C(F)(F)F)CC1 returned Autofluor 339 inactive, NADH enzymes inactive, Spn PMK inh inactive, MK inhibit 57, Abs 340nm inactive and DPM-DC inhibit inactive.
For CC1CCCC(N2C(=O)NC(NC(=O)c3ccco3)(C(F)(F)F)C2=O)C1C (stereo not given) the results were Autofluor 339 inactive, NADH enzymes inactive, Spn PMK inh inactive, MK inhibit inactive, Abs 340nm inactive and DPM-DC inhibit inactive.
Screening Cc1occc1-c1nnc(SCC(=O)NC(=O)NC(C)C)n1N returned Autofluor 339 inactive, NADH enzymes inactive, Spn PMK inh inactive, MK inhibit inactive, Abs 340nm inactive and DPM-DC inhibit inactive.
`CCOC(=O)c1c(Nc2nc(C)c(C(=O)NC)s2)sc(C)c1C` gave Autofluor 339 inactive, NADH enzymes inactive, Spn PMK inh inactive, MK inhibit inactive, Abs 340nm inactive and DPM-DC inhibit active.
Cc1cc(N2CCC(C)CC2)nc2ccc(N3C(=O)CCC3=O)cc12 was read as Autofluor 339 5, NADH enzymes inactive, Spn PMK inh inactive, MK inhibit inactive and Abs 340nm inactive.

Bioassay records as filed in PubChem BioAssay.
